GPR151 activ: activators of human GPR151, primary screen, cell-based, PathHunter beta-arrestin, luminescence; G-protein coupled receptor 151 (Homo sapiens), Q8TDV0; PathHunter beta-arrestin GPR151 cells; activation, % at 11.2 µM; 650,000 compounds, 1% hits; in the data active = activation above about 4.9%;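 note: 0% = median of compound wells and 100% = cells with positive control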
Target sequence (Q8TDV0 whole entry, looked up): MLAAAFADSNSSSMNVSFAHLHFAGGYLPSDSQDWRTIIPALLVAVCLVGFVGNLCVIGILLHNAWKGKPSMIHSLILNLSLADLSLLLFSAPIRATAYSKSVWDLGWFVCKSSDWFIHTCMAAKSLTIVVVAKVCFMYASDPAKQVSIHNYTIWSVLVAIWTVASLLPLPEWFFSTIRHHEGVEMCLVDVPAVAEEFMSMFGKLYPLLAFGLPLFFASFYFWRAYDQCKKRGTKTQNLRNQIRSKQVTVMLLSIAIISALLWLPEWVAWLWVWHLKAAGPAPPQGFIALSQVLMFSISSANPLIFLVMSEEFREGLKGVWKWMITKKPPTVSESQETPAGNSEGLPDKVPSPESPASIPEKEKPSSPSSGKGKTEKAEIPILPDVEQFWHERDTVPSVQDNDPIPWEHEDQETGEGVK
FBW7 act: FBW7 E3 ligase activators, primary screen, biochemical, AlphaScreen, human; F-box/WD repeat-containing protein 7 (Homo sapiens), Q969H0; 650,000 compounds, 0.13% hits; AlphaScreen FBW7–phospho-cyclin E peptide binding, activator screen; normalized activity (activation), % at 26.1 µM; in the data active = normalized activity above about 1.9%;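 note: purified mutant Fbw7 with reduced substrate affinity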
TEAD-YAP inh: TEAD-YAP interaction inhibition, primary screen, TEAD-YAP interaction inhibitor project, luminescence, HEK-TIYL cells | TEAD-Gal4/YAP UAS-luciferase luminescence | 640,000 compounds, 1.4% hits | inhibition, % at 9.12 µM; in the data active = inhibition above about 32%;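 note: 0% = median of test compound wells and 100% = reference inhibitor wells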
MITF primary: MITF inhibitors, primary screen, biochemical, AlphaScreen, human; Microphthalmia-associated transcription factor (Homo sapiens), O75030; AlphaScreen MITF homodimerization, bead proximity signal; inhibition, % at 2.6 µM; 650,000 compounds, 0.91% hits; AID 1259374, 2018; in the data active = inhibition above about 50%;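 note: 0% = vehicle wells with protein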
An asterisk follows results filed as active; . = not tested or not shown; ! = not active in a repeat. Only some compounds are listed: those with a hit (about 3.5% of all), similar ones and a draw of the others.

SMILES	GPR151 activ	FBW7 act	TEAD-YAP inh	MITF primary
Cn1/c(=N\N=C/c2ccc(O)cc2)sc2ccccc21	1.5	1.9*	-21.9	9.5
O=c1/c(=C\c2ccccc2)sc2nc3ccccc3n12	1.2	-0.1	-17.9	-4.1
COc1ccc(C(=O)c2cc([N+](=O)[O-])ccc2N2CCN(C)CC2)cc1	-0.6	1.0	49.1*	15.1
CCOC(=O)c1c2c(n(C)c1CNC(C)C)C(=O)C(=O)c1ccc(Br)cc1-2	-0.6	-0.2	12.7	5.7
Cc1ccc(C(=O)Nc2ccccc2NC(=O)c2ccc(C)o2)o1	0.0	-0.2	5.2	-2.0
Cc1ccc(Nc2nnc(SCC(=O)N3CCCC3)s2)c(C)c1	0.2	-0.1	-1.7	-5.1
CC(=O)Nc1ccc2nc(NC(=O)c3ccc(Cl)cc3Cl)sc2c1	1.2	-0.1	-41.4	6.2
CC(=O)Nc1ccc(S(=O)(=O)Nc2ccc([N+](=O)[O-])cc2C)cc1	4.9	0.1	0.9	12.1
CCOC(=O)c1c2c(n(C)c1CN(C)C)C(=O)C(=O)c1ccc(Br)cc1-2	-1.7	-0.2	95.8*	8.0
CC(=O)c1c(C)[nH]c(C(=O)CN(C)Cc2c(F)cccc2Cl)c1C	0.3	-0.2	48.6*	6.4
CC(C)C(=O)N1CCC(c2nc3sc4c(c3c(=O)[nH]2)CCCC4)CC1	-0.8	0.1	5.1	5.3
CCOC(=O)c1ccc(Nc2c3c(nc4ccccc24)CCC3)cc1	-0.4	0.4	42.3*	-6.8
O=CN1CCN(Cc2ccc(Cl)cc2)CC1	0.8	0.0	11.7	50.0
COc1ccc(O)c(/C=N/NC(=O)c2cccc(Br)c2)c1	-0.5	-0.1	57.9*	14.7
O=C(Nc1ccc(Cl)cn1)c1cc2nc(-c3ccc(Br)cc3)cc(C(F)(F)F)n2n1	-0.8	0.1	2.4	20.6
COc1ccc(Cl)cc1NC(=O)CN(C)S(=O)(=O)c1ccc(Br)cc1	-0.5	0.1	0.6	10.1
O=C(CCSc1ccc(Cl)cc1)Nc1nccs1	2.1	0.0	-1.3	3.8
COc1ccc(N2C3=C(C(=O)CC(C)(C)C3)C(c3ccc(F)cc3)C3=C2CC(C)(C)CC3=O)c(OC)c1	-2.5	0.6	-11.4	-0.7
Cc1cc(C(=O)N/N=C\c2ccccc2O)n[nH]1	-0.1	-1.8	-42.5	29.6
COCC(C)n1c(C)cc(C(=O)COC(=O)c2oc3ccccc3c2C)c1C (configuration not stated)	-0.8	0.0	-0.2	5.1
CCOC(=O)c1[nH]c(C)c(/C(C)=N\Nc2ccc([N+](=O)[O-])cc2[N+](=O)[O-])c1C	-0.2	-0.1	-3.9	-1.2
O=C1N=C(N2CCOCC2)S/C1=C\c1ccc(O)cc1	3.6	0.0	38.7*	11.2
Nc1nc(N2CCOCC2)nc2c1ncn2-c1ccsc1	1.9	0.7	42.1*	5.3
NC(=O)c1sc2nc3c(c(-c4ccco4)c2c1N)CCC3	1.5	-0.2	43.7*	-4.8
c1ccc(-n2cnc3c(NC4CC4)nc(N4CCOCC4)nc32)cc1	1.1	-0.1	52.5*	-0.6
SMILES	GPR151 activ	FBW7 act	TEAD-YAP inh	MITF primary
O=[N+]([O-])c1ccc(Sc2nc3ccccc3s2)cc1	-0.6	-0.3	2.3	6.7
CC(=O)Nc1ccc(Nc2nc(Nc3cnccn3)nc3c2ncn3C(C)C)cc1	-0.1	-0.1	40.9*	0.0
CCOC(=O)N1CCN(c2c(NCc3cccnc3)c(=O)c2=O)CC1	-0.8	-0.1	2.9	-5.6
CC(=O)N1CCC(N(C(=S)Nc2cccc(Cl)c2C)C(C)C)CC1	4.5	0.1	-8.2	-4.0
O=C(CCCn1c(SCC(=O)Nc2ccccc2Cl)nc2ccccc2c1=O)NCc1ccccc1Cl	-0.1	-0.1	19.1	9.7
Cc1ccc(C(=O)N2CCN(Cc3ccc4c(c3)OCO4)CC2)cc1	-0.5	-0.1	3.1	7.8
COc1ccc(O)c(/C=N/NC(=O)c2cncc(Br)c2)c1	-0.1	-0.1	81.0*	-41.3
Nc1nc(SCC(=O)Nc2cccc([N+](=O)[O-])c2)sc1C(=O)Nc1nccs1	-4.6	-0.1	32.4*	5.2
O=c1cc(-c2ccccc2)oc2cc(O)c(O)cc12	0.0	-0.4	70.1*	1.7
Cc1cc(=O)[nH]c(SCC(=O)C23CC4CC(CC(C4)C2)C3)n1	1.3	-0.3	-1.8	2.9
Cc1ccc(S(=O)(=O)Cc2ccc(C(=O)N3CCN(c4ccccc4)CC3)o2)cc1	-0.5	-0.2	40.4*	15.9
COC(=O)CSC1=C(C#N)C(c2ccc(C)o2)CC(=O)N1 (configuration not stated)	1.0	0.1	56.4*	6.6
CCCCC(=O)NC(c1ccc(OC)c(OC)c1)c1cc([N+](=O)[O-])c2cccnc2c1O (configuration not stated)	2.1	-0.2	-7.7	51.0*
Fc1ccc(-c2cnc3ccc(NCCc4ccccn4)nn23)cc1	0.0	0.1	68.0*	17.5
Brc1ccc(/C=N/Nc2nnnn2-c2cccc3ccccc23)cc1	1.5	0.2	13.3	6.1
CC(CNC(=O)C12CC3CC(CC(C3)C1)C2)CN(C)C (configuration not stated)	2.4	-0.1	-6.0	-4.8
Nc1ncnc(N/N=C/c2ccc(O)cc2O)c1[N+](=O)[O-]	-3.2	-1.2	-9.9	81.4*
CC(=O)Oc1cc(C(=O)NC(C)(C)C)cc(C(=O)NC(C)(C)C)c1	-0.5	-0.3	-7.2	9.1
O=C(Nc1cccc(OC(=O)c2cc(S(=O)(=O)N3CCCCCC3)ccc2Cl)c1)c1ccccc1	0.2	-0.1	-2.9	-5.2
CC(NC(=O)Nc1ccc(F)cc1F)C1CCCO1 (configuration not stated)	1.2	0.1	0.3	-7.3
CC(=O)Nc1cccc(-c2cnc(N3CCN(C(=O)c4ccco4)CC3)c3nccn23)c1	-5.2	3.2*	91.8*	16.2
CCOC(=O)CSc1nc(C)c(CC)c(=O)[nH]1	1.1	0.1	-3.4	3.5
O=C1c2ccccc2C(=O)c2c1nc1ccccn21	-1.8	-0.2	3.3	-11.2
CN(Cc1ccccc1)S(=O)(=O)c1cc(C(=O)Nc2ccc(F)c(F)c2)ccc1F	4.4	0.0	43.7*	-6.0
C=CCN=C1NN=C(c2ccc3c(c2)OCCO3)CS1	0.0	-0.3	50.6*	6.5
CCN(/C=C(\C#N)S(=O)(=O)/C(C#N)=C/N(CC)CC)CC	2.1	-0.1	-6.9	-13.3
O=C(Nc1cccc(O)c1)c1ccccc1	1.1	0.0	48.5*	2.6
Cn1cc(-c2cccc3cnc(NC4CCN(C(=O)N5CCCC5)C4)nc23)cn1 (configuration not stated)	-1.0	0.1	38.5*	0.3
O=C(Cn1nnc(-c2ccccc2)n1)N/N=C/c1ccc(O)c(O)c1O	1.5	-1.3	7.9	65.6*

Assay outcomes as filed in PubChem.
